According to PubChem BioAssay (NCI):
The panel holds about 79,000 compounds, 15% with a hit somewhere; the sample as a whole holds those more often. Values without a mark were called inactive. The source made the active and inactive calls. No stated cut-off is given here; in the data, active means growth inhibition above about 70%; inactive means the rest.

Tests used:
[1] = NCI Yeast Anticancer Drug Screen. Data for the rad50 strain (AID 155);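 further: 0% = growth of vehicle-only cultures of the same strain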; settings: S. cerevisiae rad50 strain growth inhibition, active compounds read high
In short: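 Growth of the mutant yeast was measured after compound exposure and referenced to vehicle-treated cultures.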

[2] = NCI Yeast Anticancer Drug Screen. Data for the mec2-1 strain (AID 157); settings: S. cerevisiae mec2-1 strain, active compounds read high
In short: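 Compounds were applied to mec2-1 yeast cells. Their growth was then compared with that of vehicle-treated cultures to give growth inhibition.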

[3] = NCI Yeast Anticancer Drug Screen. Data for the sgs1 mgt1 strain (AID 161);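 further: 0% = growth of cultures given vehicle only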; settings: S. cerevisiae sgs1 mgt1 strain, active compounds read high
In short: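 Yeast cells carrying a defined DNA-repair defect were exposed to test compounds. Growth inhibition was measured relative to vehicle-treated controls.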

[4] = NCI Yeast Anticancer Drug Screen. Data for the cln2 rad14 strain (AID 165);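 further: 0% = growth equal to vehicle treated cultures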; settings: S. cerevisiae cln2 rad14 strain, active compounds read high
In short: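 Strain: cln2 rad14 yeast, altered in cell cycle control and DNA damage repair. Read-out: growth inhibition vs vehicle.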

[5] = NCI Yeast Anticancer Drug Screen. Data for the bub3 strain (AID 167); settings: S. cerevisiae bub3 mutant strain, active compounds read high
In short: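 Whole-cell yeast assay. The mutant strain was incubated with compounds, and growth inhibition was determined by comparison with vehicle-treated cells.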

[6] = NCI Yeast Anticancer Drug Screen. Data for the mlh1 rad18 strain (AID 175); settings: S. cerevisiae mlh1 rad18 strain growth inhibition, active compounds read high
In short: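 A repair-deficient yeast strain is exposed to test compound, and growth is scored relative to vehicle-treated controls.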

[7] = at 5.0 µM (retest, dose inferred, filed as 0.5)
[8] = at 50.0 µM (retest, dose inferred, filed as 5.0)

SMILES | growth inhibition [1, 7] | growth inhibition [1, 8] | growth inhibition ([1]; at 50.0 µM) | growth inhibition [2, 7] | growth inhibition [2, 8] | growth inhibition ([2]; at 50.0 µM) | growth inhibition [3, 7] | growth inhibition [3, 8] | growth inhibition ([3]; at 50.0 µM) | growth inhibition [4, 7] | growth inhibition [4, 8] | growth inhibition ([4]; at 50.0 µM) | growth inhibition [5, 7] | growth inhibition [5, 8] | growth inhibition ([5]; at 50.0 µM) | growth inhibition [6, 7] | growth inhibition [6, 8] | growth inhibition ([6]; at 50.0 µM)
COc1ccc(OC)c(C[P+](c2ccccc2)(c2ccccc2)c2ccccc2)c1 | 97% (active) | 96% (active) | 98.7% (active) | 97% (active) | 99% (active) | 98.9% (active) | 97% (active) | 99% (active) | 98.5% (active) | 92% (active) | 99% (active) | 98.8% (active) | 96% (active) | 99% (active) | 99% (active) | 98% (active) | 99% (active) | 99% (active)
CCOc1ccc2c(c1)n([O-])c1cc(Br)ccc1[n+]2=O | 95% (active) | 93% (active) | 22.4% | 49% | 85% (active) | 86.3% (active) | 72% (active) | 95% (active) | 88.2% (active) | 35% | 90% (active) | 49% | 33% | 92% (active) | 78.6% (active) | 91% (active) | 93% (active) | 85.8% (active)
CCN(C(=O)c1ccccc1C)C(c1ccccc1)P(=O)(c1ccccc1)c1ccccc1 (stereo not given) | 61% | 99% (active) | 78.6% (active) | 67% | 98% (active) | 86.3% (active) | 28% | 98% (active) | 87.7% (active) | 54% | 98% (active) | 53.8% | 61% | 96% (active) | 87.2% (active) | 61% | 99% (active) | 84.7% (active)
O=C(O)C1C(Br)(c2ccccc2)C1(Br)c1ccccc1 (stereo not given) | 47% | 90% (active) | 90.7% (active) | -1% | 30% | 17.7% | 9% | 70% (active) | 69% | 25% | 93% (active) | 83.8% (active) | -3% | 10% | 7.05% | -8% | 55% | 59.9%
[Cl][Ge]([c]1ccccc1)[c]1ccccc1.[Cl][Ge]([c]1ccccc1)[c]1ccccc1 | 22% | 73% (active) | 33.4% | 19% | 79% (active) | 41.5% | 23% | 80% (active) | 55.1% | 4% | 70% (active) | -4.65% | 16% | 80% (active) | 34.5% | 12% | 78% (active) | 76.3% (active)
O=C(Nc1ccccc1C(=O)O)c1ccccc1 | -7% | 50% | 44% | 2% | -6% | 23.5% | -5% | -22% | 79.7% (active) | -2% | -14% | -11.6% | -14% | 30% | 36% | -7% | 23% | 78.2% (active)
O=[N+]([O-])c1ccc(C2=Nn3cnnc3SC2)o1 | 2% | 36% | 81.7% (active) | 5% | 35% | 20.9% | 27% | 73% (active) | 80.8% (active) | 1% | 29% | 78.5% (active) | 4% | 75% (active) | 59.3% | 18% | 84% (active) | 86.7% (active)
Cc1cccc(N2C(c3ccccc3)c3ccc(C)cc3NS2=O)c1 (stereo not given) | 2% | -1% | 98.7% (active) | 2% | -2% | 98.8% (active) | 1% | -2% | 99.1% (active) | 1% | 1% | 98.7% (active) | -2% | -1% | 99.2% (active) | -4% | -7% | 99.2% (active)
CCCCCCc1c(Cl)nc(Cl)nc1Cl | -1% | 56% | 65.8% | 1% | 43% | 26.2% | -6% | 41% | 63.5% | 0% | 15% | -46.6% | -1% | 33% | 25.1% | -2% | 66% | 87.2% (active)
COc1ccc2[nH]c3ccc4cc[n+](CCN5CCC(C6CCN(CC[n+]7ccc8ccc9[nH]c%10ccc(OC)cc%10c9c8c7)CC6)CC5)cc4c3c2c1 | 69% | 98% (active) | 90.4% (active) | 57% | 98% (active) | 93.5% (active) | 29% | 98% (active) | 90.1% (active) | 34% | 96% (active) | 91.1% (active) | 22% | 96% (active) | 91.1% (active) | 77% (active) | 97% (active) | 90.5% (active)
